Test results: PubChem BioAssay (EPA / NIEHS)
The source made the active and inactive calls. Rule for the calls: active = hit-call score of the fitted dose curve at least 0.9, where 1 is the maximum; inactive = score below 0.9.

How the values were obtained:
Conditions in all cases: mRNA level, 48 h; actives raise or lower the signal
CYP2C9 (gene 1559) = assay: LTEA_HepaRG_CYP2C9: Life Technologies and Expression Analysis (LTEA) Assay for CYP2C9 using HepaRG (AID 2283484)
Summary of the method: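 Eight-point concentration-response (highest 100 uM, half-log dilutions) in HepaRG cells for 48 h; CYP2C9 expression by qRT-PCR normalized to ACTB, GAPDH, POLR2A. Bidirectional fit, DMSO baseline.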

CYP2E1 (gene 1571) = assay: LTEA_HepaRG_CYP2E1: Life Technologies and Expression Analysis (LTEA) Assay for CYP2E1 using HepaRG (AID 2283485)
Summary of the method: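 Readout is qRT-PCR of CYP2E1 mRNA, normalized to three housekeeping genes and fitted bidirectionally against 0.5% DMSO. HepaRG cells were dosed 48 h at eight concentrations, highest 100 uM with half-log dilutions.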

CYP4A11 (gene 1579) = assay: LTEA_HepaRG_CYP4A11: Life Technologies and Expression Analysis (LTEA) Assay for CYP4A11 using HepaRG (AID 2283486)
Summary of the method: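 Readout is CYP4A11 transcript level by qRT-PCR, normalized to three housekeeping genes and fitted bidirectionally against 0.5% DMSO. Human HepaRG cells were treated 48 h, in duplicate, with an 8-point half-log series topping at 100 uM.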

[1] = read-out: Cytochrome P450 3A4 (Homo sapiens) (UniProt P08684); assay: LTEA_HepaRG_CYP3A4: Life Technologies and Expression Analysis (LTEA) Assay for CYP3A4 using HepaRG (AID 2283487)
Summary of the method: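 Differentiated HepaRG cells, plated 48 h, then dosed 48 h in serum-free induction medium with 0.5% DMSO, 8 half-log concentrations up to 100 uM, duplicate. CYP3A4 mRNA by qRT-PCR, normalized to ACTB/GAPDH/POLR2A; bidirectional fit versus DMSO.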

[2] = read-out: Pro-epidermal growth factor (Homo sapiens) (UniProt P01133); assay: LTEA_HepaRG_EGF: Life Technologies and Expression Analysis (LTEA) Assay for Epidermal growth factor (EGF) using HepaRG (AID 2283489)
Summary of the method: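 EGF transcript measured by Fluidigm TaqMan qRT-PCR with three housekeeping genes for normalization, 48 h after dosing HepaRG cultures in duplicate (top 100 uM, half-log steps, 0.5% DMSO vehicle). Gain or loss relative to DMSO fitted.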

[3] = read-out: Early growth response protein 1 (EGR1) transcription factor, EGR1 (gene 1958); assay: LTEA_HepaRG_EGR1: Life Technologies and Expression Analysis (LTEA) Assay for Early growth response protein 1 (EGR1) transcription factor using HepaRG (AID 2283490)
Summary of the method: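 EGR1 expression change in human HepaRG after 48 h chemical exposure, assessed by housekeeping-normalized qRT-PCR; concentration-response up to 100 uM, fitted in both directions against DMSO controls.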

[4] = read-out: Ezrin (EZR), EZR (gene 7430); assay: LTEA_HepaRG_EZR: Life Technologies and Expression Analysis (LTEA) Assay for Ezrin (EZR) using HepaRG (AID 2283491)
Summary of the method: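 EZR transcript levels came from Fluidigm qRT-PCR and were normalized to three housekeeping genes after 48 h chemical exposure of HepaRG cells. Dosing used an 8-point half-log series with a 100 uM top concentration in 0.5% DMSO, tested in duplicate; both directions were fitted versus vehicle.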

[5] = read-out: Cytochrome P450 3A7 (Homo sapiens) (UniProt P24462); assay: LTEA_HepaRG_CYP3A7: Life Technologies and Expression Analysis (LTEA) Assay for CYP3A7 using HepaRG (AID 2283492)
Summary of the method: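 CYP3A7 transcript measured by qRT-PCR (ACTB, GAPDH, POLR2A normalization) after 48 h chemical exposure of HepaRG cells in duplicate. Eight half-log concentrations, maximum 100 uM, 0.5% DMSO vehicle; bidirectional curve fitting against DMSO baseline.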

CYP3A5 (gene 1577) = assay: LTEA_HepaRG_CYP3A5: Life Technologies and Expression Analysis (LTEA) Assay for CYP3A5 using HepaRG (AID 2283493)
Summary of the method: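 Human HepaRG hepatic cells receive 48 h chemical treatment at eight concentrations (half-log steps from 100 uM) in 0.5% DMSO. Expression of CYP3A5 is quantified by Fluidigm qRT-PCR and normalized to three reference genes.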

[6] = read-out: Fatty Acid-Binding Protein 1 (FABP1), FABP1 (gene 2168); assay: LTEA_HepaRG_FABP1: Life Technologies and Expression Analysis (LTEA) Assay for Fatty Acid-Binding Protein 1 (FABP1) using HepaRG (AID 2283494)
Summary of the method: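 Values reflect bidirectional concentration-response fitting of FABP1 mRNA change against 0.5% DMSO controls. Human HepaRG cultures received eight half-log doses (top 100 uM) for 48 h; expression quantified by TaqMan qRT-PCR with housekeeping-gene normalization.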

[7] = read-out: Cytochrome P450 4A22 (Homo sapiens) (UniProt Q5TCH4); assay: LTEA_HepaRG_CYP4A22: Life Technologies and Expression Analysis (LTEA) Assay for Cytochrome P450 4A22 (CYP4A22) using HepaRG (AID 2283495)
Summary of the method: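 Gene expression measured by qRT-PCR against three housekeeping genes (ACTB, GAPDH, POLR2A), with gain or loss fitted relative to 0.5% DMSO vehicle. HepaRG cultures received 48 h chemical treatment, top concentration 100 uM, half-log steps, duplicate wells.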

[8] = read-out: Glutathione S-Transferase (GSTA2), GSTA2 (gene 2939); assay: LTEA_HepaRG_GSTA2: Life Technologies and Expression Analysis (LTEA) Assay for Glutathione S-Transferase (GSTA2) using HepaRG (AID 2283497)
Summary of the method: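 Oxidative-stress marker GSTA2 is quantified by TaqMan qRT-PCR in HepaRG cultures treated 48 h across an eight-point range to 100 uM. Expression is normalized to endogenous controls and compared with 0.5% DMSO vehicle.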

[9] = read-out: Glutamate-cysteine ligase catalytic (GCLC), GCLC (gene 2729); assay: LTEA_HepaRG_GCLC: Life Technologies and Expression Analysis (LTEA) Assay for Glutamate-cysteine ligase catalytic (GCLC) using HepaRG (AID 2283498)
Summary of the method: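 Oxidative-stress marker GCLC is measured as mRNA change in human HepaRG liver cells after 48 h chemical treatment in 0.5% DMSO, eight concentrations from 100 uM. Activity is fitted bidirectionally against vehicle.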

[10] = read-out: growth arrest and DNA damage 45 (GADD45G), GADD45G (gene 10912); assay: LTEA_HepaRG_GADD45G: Life Technologies and Expression Analysis (LTEA) Assay for growth arrest and DNA damage 45 (GADD45G) using HepaRG (AID 2283499)
Summary of the method: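 GADD45G transcript level by qRT-PCR (housekeeping-normalized: ACTB, GAPDH, POLR2A) after 48 h chemical treatment of a single HepaRG lot in serum-free induction medium; eight-point half-log series up to 100 uM in 0.5% DMSO, duplicates, up- or down-regulation scored.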

[11] = read-out: Glutamate-cysteine ligase regulatory (GCLM), GCLM (gene 2730); assay: LTEA_HepaRG_GCLM: Life Technologies and Expression Analysis (LTEA) Assay for Glutamate-cysteine ligase regulatory (GCLM) using HepaRG (AID 2283500)
Summary of the method: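 Endpoint is GCLM transcript level by qRT-PCR, normalized to three housekeeping genes, after 48 h chemical exposure of human HepaRG cells (0.5% DMSO vehicle, top 100 uM, half-log dilutions). Fitting was bidirectional relative to DMSO.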

[12] = read-out: Glutathione S-transferase M3 (GSTM3), GSTM3 (gene 2947); assay: LTEA_HepaRG_GSTM3: Life Technologies and Expression Analysis (LTEA) Assay for Glutathione S-transferase M3 (GSTM3) using HepaRG (AID 2283501)
Summary of the method: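 GSTM3 transcript levels came from Fluidigm TaqMan qRT-PCR normalized to three housekeeping genes, fitted in both directions against DMSO. HepaRG cultures received chemicals for 48 h in serum-free induction medium (0.5% DMSO), 8 half-log concentrations up to 100 uM, duplicate.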

[13] = read-out: Heat shock 70 kDa protein 1 (HSPA1A), gene 3303; assay: LTEA_HepaRG_HSPA1A: Life Technologies and Expression Analysis (LTEA) Assay for Heat shock 70 kDa protein 1 (HSPA1A) using HepaRG (AID 2283502)
Summary of the method: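 Cells were plated and cultured for 48 h, then switched to serum-free induction medium. Chemicals were added at eight half-log concentrations up to 100 uM for 48 h. RNA was then isolated and HSPA1A measured by qRT-PCR with bidirectional curve fitting against DMSO.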

[14] = read-out: Hypoxia-inducible factor 1-alpha (Homo sapiens) (UniProt Q16665); assay: LTEA_HepaRG_HIF1A: Life Technologies and Expression Analysis (LTEA) Assay for Hypoxia-inducible factor 1 (HIF1A) Trancription factor using HepaRG (AID 2283503)
Summary of the method: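 HIF1A transcript level read by qRT-PCR (ACTB, GAPDH, POLR2A normalization) after 48 h chemical exposure of HepaRG cultures. Eight half-log concentrations, top 100 uM, 0.5% DMSO vehicle, duplicates; bidirectional curve fit against DMSO baseline.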

[15] = read-out: Cytochrome P450 7A1 (Homo sapiens) (UniProt P22680); assay: LTEA_HepaRG_CYP7A1: Life Technologies and Expression Analysis (LTEA) Assay for Cytochrome P450 7A1 (CYP7A1) using HepaRG (AID 2283496)
Summary of the method: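 HepaRG, 48 h exposure, 8-pt half-log series from 100 uM, 0.5% DMSO vehicle, duplicates. Readout: TaqMan qRT-PCR mRNA vs three housekeeping genes; bidirectional curve fit against DMSO baseline.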

[16] = read-out: DNA damage-inducible transcript 3 (DDIT3), DDIT3 (gene 1649); assay: LTEA_HepaRG_DDIT3: Life Technologies and Expression Analysis (LTEA) Assay for DNA damage-inducible transcript 3 (DDIT3) using HepaRG (AID 2283488)
Summary of the method: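 Cells are human HepaRG liver cells treated for 48 h with eight half-log concentrations up to 100 uM in 0.5% DMSO. Transcript levels come from qRT-PCR normalized to three housekeeping genes, with activity fitted in both directions relative to vehicle.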

Cytochrome P450 3A4 (Homo sapiens), sequence (P08684 whole entry, looked up): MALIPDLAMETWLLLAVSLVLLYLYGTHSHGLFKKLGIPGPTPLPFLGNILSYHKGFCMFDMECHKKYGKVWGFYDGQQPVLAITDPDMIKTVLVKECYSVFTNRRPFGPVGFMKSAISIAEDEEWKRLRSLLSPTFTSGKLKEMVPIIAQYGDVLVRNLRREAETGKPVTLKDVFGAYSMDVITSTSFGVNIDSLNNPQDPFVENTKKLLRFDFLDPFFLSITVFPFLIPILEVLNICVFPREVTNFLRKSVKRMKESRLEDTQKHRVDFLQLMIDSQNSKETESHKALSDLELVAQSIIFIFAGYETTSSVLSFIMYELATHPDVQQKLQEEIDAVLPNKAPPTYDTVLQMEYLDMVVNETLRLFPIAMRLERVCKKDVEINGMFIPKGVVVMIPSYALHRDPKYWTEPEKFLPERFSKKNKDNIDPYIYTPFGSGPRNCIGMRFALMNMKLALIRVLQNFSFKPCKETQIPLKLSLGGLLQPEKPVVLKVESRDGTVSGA
Cytochrome P450 3A7 (Homo sapiens), sequence (P24462 whole entry, looked up): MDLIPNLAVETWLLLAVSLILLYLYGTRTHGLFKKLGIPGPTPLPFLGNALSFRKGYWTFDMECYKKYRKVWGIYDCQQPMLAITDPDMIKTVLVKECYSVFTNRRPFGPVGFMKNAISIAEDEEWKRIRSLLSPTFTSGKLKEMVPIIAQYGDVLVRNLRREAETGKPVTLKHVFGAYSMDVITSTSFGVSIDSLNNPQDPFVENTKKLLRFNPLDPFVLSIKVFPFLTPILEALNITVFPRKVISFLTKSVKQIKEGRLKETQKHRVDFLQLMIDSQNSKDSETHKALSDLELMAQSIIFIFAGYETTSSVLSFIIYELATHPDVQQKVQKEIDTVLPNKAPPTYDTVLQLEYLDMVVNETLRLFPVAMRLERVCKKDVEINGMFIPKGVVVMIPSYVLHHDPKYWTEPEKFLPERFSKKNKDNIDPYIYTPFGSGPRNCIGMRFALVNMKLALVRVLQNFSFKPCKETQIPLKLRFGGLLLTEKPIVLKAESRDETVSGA
Hypoxia-inducible factor 1-alpha (Homo sapiens), sequence (Q16665 whole entry, looked up): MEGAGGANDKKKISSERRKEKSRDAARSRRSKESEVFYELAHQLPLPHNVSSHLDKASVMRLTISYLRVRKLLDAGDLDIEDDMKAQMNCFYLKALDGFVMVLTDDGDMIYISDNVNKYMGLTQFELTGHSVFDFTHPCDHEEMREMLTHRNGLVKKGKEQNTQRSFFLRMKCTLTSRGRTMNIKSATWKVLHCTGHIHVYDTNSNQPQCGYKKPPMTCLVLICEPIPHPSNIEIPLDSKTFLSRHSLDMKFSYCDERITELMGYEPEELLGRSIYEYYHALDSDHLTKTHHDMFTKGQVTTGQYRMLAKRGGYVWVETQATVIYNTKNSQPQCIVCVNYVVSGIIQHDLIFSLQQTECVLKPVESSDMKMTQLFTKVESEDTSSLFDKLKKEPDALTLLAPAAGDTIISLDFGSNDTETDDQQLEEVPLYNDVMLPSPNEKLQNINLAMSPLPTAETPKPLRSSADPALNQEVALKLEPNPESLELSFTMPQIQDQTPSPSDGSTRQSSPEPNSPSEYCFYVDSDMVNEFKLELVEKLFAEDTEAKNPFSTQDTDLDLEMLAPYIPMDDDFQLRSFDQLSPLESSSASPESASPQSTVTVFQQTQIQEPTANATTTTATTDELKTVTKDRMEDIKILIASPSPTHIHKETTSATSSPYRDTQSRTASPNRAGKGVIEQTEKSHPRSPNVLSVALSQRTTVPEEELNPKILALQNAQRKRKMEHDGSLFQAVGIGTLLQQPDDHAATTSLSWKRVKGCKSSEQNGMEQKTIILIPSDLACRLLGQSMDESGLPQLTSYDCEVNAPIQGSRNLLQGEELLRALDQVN

NCCOCCOCCN
outcome (CYP2C9 (gene 1559)): inactive
outcome (CYP2E1 (gene 1571)): inactive
outcome (CYP4A11 (gene 1579)): inactive
outcome [1]: inactive
outcome [2]: inactive
outcome [3]: inactive
outcome [4]: inactive
outcome [5]: inactive
outcome (CYP3A5 (gene 1577)): inactive
outcome [6]: inactive
outcome [7]: inactive
outcome [8]: inactive
outcome [9]: inactive
outcome [10]: inactive
outcome [11]: inactive
outcome [12]: inactive
outcome [13]: inactive
outcome [14]: inactive

NC=O
outcome (CYP2C9 (gene 1559)): inactive
outcome (CYP2E1 (gene 1571)): inactive
outcome (CYP4A11 (gene 1579)): inactive
outcome [1]: inactive
outcome [2]: inactive
outcome [3]: inactive
outcome [4]: inactive
outcome [5]: inactive
outcome (CYP3A5 (gene 1577)): inactive
outcome [6]: inactive
outcome [7]: inactive
outcome [15]: inactive
outcome [8]: inactive
outcome [9]: inactive
outcome [10]: inactive
outcome [11]: inactive
outcome [12]: inactive
outcome [13]: inactive
outcome [14]: inactive

CCC(C)N(C)C(=O)c1cc2ccccc2c(-c2ccccc2Cl)n1 (stereo not drawn)
outcome (CYP2C9 (gene 1559)): inactive
AC50 (CYP2E1 (gene 1571)): 14.1 µM (active)
AC50 (CYP4A11 (gene 1579)): 15.4 µM (active)
AC50 [1]: 3.23 µM (active)
outcome [2]: inactive
outcome [3]: inactive
outcome [4]: inactive
AC50 (CYP3A5 (gene 1577)): 31.8 µM (active)
AC50 [6]: 13 µM (active)
AC50 [7]: 13.1 µM (active)
outcome [15]: inactive
outcome [8]: inactive
outcome [9]: inactive
AC50 [10]: 8.59 µM (active)
outcome [11]: inactive
outcome [12]: inactive
outcome [13]: inactive

C/C=C/C=C/C(=O)O
outcome (CYP2C9 (gene 1559)): inactive
outcome (CYP2E1 (gene 1571)): inactive
outcome (CYP4A11 (gene 1579)): inactive
outcome [1]: inactive
outcome [16]: inactive
outcome [3]: inactive
outcome [4]: inactive
outcome (CYP3A5 (gene 1577)): inactive
outcome [6]: inactive
outcome [8]: inactive
AC50 [9]: 0.256 µM (active)
outcome [10]: inactive
outcome [11]: inactive
outcome [12]: inactive
outcome [13]: inactive
outcome [14]: inactive

NC(=Nc1ccccc1)Nc1ccccc1
outcome (CYP2C9 (gene 1559)): inactive
outcome (CYP2E1 (gene 1571)): inactive
outcome (CYP4A11 (gene 1579)): inactive
outcome [1]: inactive
outcome [2]: inactive
outcome [3]: inactive
outcome [4]: inactive
outcome [5]: inactive
outcome (CYP3A5 (gene 1577)): inactive
outcome [6]: inactive
outcome [7]: inactive
outcome [8]: inactive
outcome [9]: inactive
outcome [10]: inactive
outcome [11]: inactive
outcome [12]: inactive
outcome [13]: inactive
outcome [14]: inactive

O=NO
outcome (CYP2C9 (gene 1559)): inactive
outcome (CYP2E1 (gene 1571)): inactive
outcome (CYP4A11 (gene 1579)): inactive
outcome [1]: inactive
outcome [2]: inactive
outcome [3]: inactive
outcome [4]: inactive
outcome [5]: inactive
outcome (CYP3A5 (gene 1577)): inactive
outcome [6]: inactive
outcome [7]: inactive
outcome [8]: inactive
outcome [9]: inactive
outcome [10]: inactive
outcome [11]: inactive
outcome [12]: inactive
outcome [13]: inactive
outcome [14]: inactive

O=C1O[C@H]([C@H](O)CO)C(O)=C1O
outcome (CYP2C9 (gene 1559)): inactive
outcome (CYP2E1 (gene 1571)): inactive
outcome (CYP4A11 (gene 1579)): inactive
outcome [1]: inactive
outcome [16]: inactive
outcome [2]: inactive
outcome [3]: inactive
outcome [4]: inactive
outcome (CYP3A5 (gene 1577)): inactive
outcome [6]: inactive
outcome [7]: inactive
outcome [8]: inactive
outcome [9]: inactive
outcome [10]: inactive
outcome [11]: inactive
outcome [12]: inactive
outcome [13]: inactive
outcome [14]: inactive

CC(C)COC(=O)CCCCC(=O)OCC(C)C
outcome (CYP2C9 (gene 1559)): inactive
outcome (CYP2E1 (gene 1571)): inactive
outcome (CYP4A11 (gene 1579)): inactive
outcome [1]: inactive
outcome [2]: inactive
outcome [3]: inactive
outcome [4]: inactive
outcome [5]: inactive
outcome (CYP3A5 (gene 1577)): inactive
outcome [6]: inactive
outcome [7]: inactive
outcome [15]: inactive
outcome [8]: inactive
outcome [9]: inactive
outcome [10]: inactive
outcome [11]: inactive
outcome [12]: inactive
outcome [13]: inactive
outcome [14]: inactive
